# High-throughput results (PubChem)
# NFkB transloc inh – blocks IL-1B driven NFkB nuclear translocation in HUVEC cells; HUVEC IL-1B NFkB p65 nuclear translocation imaging; inhibition, % at 2 µM; actives 0.43% (n = 94,000);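 active = inhibition above about 30% together with a positive call from visual inspection of the well image, limit read from the data; inconclusive = inhibition above a set limit but visual check negative; inactive = inhibition not above a set limit, visual check negative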;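 note: nuclear over cytoplasmic p65 intensity ratio measured by imaging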
# VCAM1 TNFa inh – reduces TNF alpha induced VCAM1 expression in HUVEC | actives 0.48% (n = 95,000) | HUVEC TNFa-induced VCAM-1 immunofluorescence, high-content imaging | inhibition, % at 2 µM;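 active = inhibition above the batch mean plus 3 SD, with images confirmed as a hit by eye, cut at about 37% in these data; inconclusive = inhibition above that limit but hit not confirmed in images; inactive = inhibition not above that limit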
# HUVEC tox IL1B – HUVEC cytotoxicity counter-screen, IL-1B stimulated; HUVEC cell count loss, Hoechst imaging; cell count reduction, % at 2 µM; actives 0.41% (n = 94,000); AID 845;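 active = cell count reduction more than 3 SD above the screen-wide mean, cut at about 70% in these data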
# NFkB transloc pot – enhances IL-1B driven NFkB nuclear translocation | HUVEC IL-1B NFkB p65 nuclear translocation imaging | activation, % at 2 µM | actives 0.3% (n = 94,000) | AID 819;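 active = activation above 40%, about the mean plus 3 SD, also judged a hit on visual image review; inconclusive = activation above 40% but not a hit on visual review; inactive = activation not above 40% and no visual hit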;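 note: percent activation is computed from the nuclear over cytoplasmic p65 intensity ratio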
# HUVEC tox TNFa – HUVEC cytotoxicity counter-screen, TNF alpha stimulated | actives 0.17% (n = 93,000) | cell count reduction, % at 2 µM | HUVEC TNFalpha-stimulated, Hoechst cell count, imaging | AID 848;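 active = cell count reduction exceeding the screen mean by over 5 SD, scaled to untreated wells per plate, cut at about 78% in these data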;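 note: cells counted after 24 h of TNF alpha exposure following the 1 h pretreatment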
# E-sel TNF inh – blocks E-selectin expression induced by TNF alpha | HUVEC TNFa-induced E-selectin immunofluorescence, high content | inhibition, % at 2 µM | actives 0.71% (n = 120,000);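 active = inhibition above the batch mean plus 3 SD, and confirmed as a hit on visual image review, cut at about 43% in these data; inconclusive = passes the inhibition cutoff but fails visual image review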
# Numbers stand for hits; i = inactive; ? = inconclusive; nt = not tested or not shown. This is a sample that favours compounds with a hit; in the whole collection about 1.6% have one here.
SMILES,NFkB transloc inh,VCAM1 TNFa inh,HUVEC tox IL1B,NFkB transloc pot,HUVEC tox TNFa,E-sel TNF inh
Cc1nc(CNS(=O)(=O)c2ccc3c(c2)OCCO3)cs1,i,i,i,59.4,i,i
Cc1nn(CCC(=O)NNC(=S)NCC(C)C)c(C)c1Br,i,i,i,i,i,i
O=C(NCc1ccccc1)C1CCCN(S(=O)(=O)c2cccc3nonc23)C1 (centres undefined),nt,nt,nt,nt,nt,i
COc1ccc(N2C(=O)C(CC(=O)Nc3ccccc3)N(Cc3ccccn3)C2=S)cc1 (centres undefined),nt,nt,nt,nt,nt,i
COc1cc(NC(=O)Cn2ncc(Cl)c(Cl)c2=O)c(C)cc1[N+](=O)[O-],nt,nt,nt,nt,nt,83
COc1ccc(NC(=S)Nc2ccccc2)cn1,nt,nt,nt,nt,nt,i
CC(C)(C)OC(=O)CN1C(=O)C(Sc2n[nH]c(-c3ccccc3)n2)CCc2ccccc21 (centres undefined),i,i,i,i,i,i
O=C(NCC(O)c1ccc([N+](=O)[O-])cc1)c1cccc(S(=O)(=O)N2CCCC2)c1 (centres undefined),nt,nt,nt,nt,nt,i
Cc1ncsc1CCSc1nc2ccccc2c(=O)n1C,i,i,79.7,i,i,i
CC(=O)Nc1ccc(-c2cc(NC(C)=O)n(-c3ccccc3)n2)cc1,i,i,i,i,i,i
O=C(NNC(=O)C12CC3CC(CC(C3)C1)C2)[C@@H]1C[C@H]1c1ccccc1,nt,nt,nt,nt,nt,i
COc1ccc(N=C2S/C(=C\c3ccc(N4CCOCC4)o3)C(=O)N2CCc2c[nH]c3ccccc23)cc1,48.3,i,i,i,i,i
CC12CCC(C(=O)N(CSC(=S)N/N=C\c3ccccc3)C1=O)C2(C)C (centres undefined),i,i,i,i,i,i
CN(Cc1ccccc1)CC(O)COc1ccc(CNCc2ccc(Cl)s2)cc1 (centres undefined),nt,nt,nt,nt,nt,i
O=C(Nc1ccc2nc(-c3cccs3)[nH]c2c1)c1cccs1,i,i,90,i,i,i
O=C1CCC(=O)N1CC(=O)N(c1ccccc1)c1ccccc1,nt,nt,nt,nt,nt,i
COc1ccccc1NC(=O)CSc1nnnn1-c1ccc(C)cc1,i,i,i,41,i,i
O=C(C1CC1)N1CCc2cc(Br)cc(S(=O)(=O)NCCCN3CCCC3)c21,nt,nt,nt,nt,nt,66
CCN(CC)S(=O)(=O)c1ccc(=O)[nH]c1,nt,nt,nt,nt,nt,i
CC1CCN(c2oc(-c3cccc4ccccc34)nc2C#N)CC1,100,i,94,i,nt,i
O=C1CC(=O)N(Cc2ccco2)C(=S)N1,32,i,i,i,i,i
CCOC(=O)c1cn(-c2ccccc2)nc1-c1cccnc1,nt,nt,nt,nt,nt,i
Cc1ccc2c(C(=O)CN3CCN(C4CCCCC4)CC3)c(C)[nH]c2c1,i,i,92,i,i,i
CN(CC(=O)O/N=C(\N)c1ccc([N+](=O)[O-])cc1)S(=O)(=O)c1ccccc1,i,i,i,50,i,i
COc1ccc(N2CCN(C(=O)C(C)(C)Oc3ccc(Cl)cc3)CC2)cc1,i,i,i,i,78.3,nt
SMILES,NFkB transloc inh,VCAM1 TNFa inh,HUVEC tox IL1B,NFkB transloc pot,HUVEC tox TNFa,E-sel TNF inh
CC(=O)N[C@@H](Cc1c[nH]c2ccccc12)C(=O)OCC(=O)Nc1ccc(S(=O)(=O)N(C)C)cc1,nt,nt,nt,nt,nt,74.8
O=C(NC(C(=O)c1ccccc1)N1CCOCC1)c1cccs1 (centres undefined),i,i,i,i,i,i
O=C1CC(=O)N(Cc2ccco2)C(=O)N1,nt,nt,nt,nt,nt,i
CC(C)(C)NC(=O)CN(Cc1ccc2c(c1)OCO2)C(=O)CNC(=O)c1cccs1,nt,nt,nt,nt,nt,i
Cc1cc(C)cc(CC(Cc2nc3ccccc3[nH]2)c2nc3ccccc3[nH]2)c1 (centres undefined),i,i,i,i,i,i
COc1cc(C2C(C#N)=C(C)NC3=C2C(=O)c2ccccc23)cc(OC)c1OC (centres undefined),i,89.1,i,i,i,nt
COc1ccc(/C=N/NC(=O)C(O)(c2ccccc2)c2ccccc2)cc1OC,nt,nt,nt,nt,nt,i
CC1=C(C#N)C(c2ccc3ncccc3c2)C(C#N)=C(C)N1,50,i,i,i,i,i
CCOC(=O)c1ccc(CC2S/C(=C(\C#N)C(C)=O)NC2=O)cc1 (centres undefined),i,i,i,i,i,i
O=C(Nc1ccc(Cl)cc1)Nc1nnc(CSc2ccc(Cl)cc2)s1,nt,nt,nt,nt,nt,64.0
CCCCCCCOC(=O)C1=C(C)Nc2ncnn2C1c1cccs1 (centres undefined),i,i,i,41,i,i
CCN(CC)C(=O)Cn1cc(C(=O)C(=O)N2CC=C(c3ccccc3)CC2)c2ccccc21,nt,nt,nt,nt,nt,i
COc1ccc2c(c1)-c1nc(/N=C/c3ccc(O)c(OC)c3)sc1CC2,nt,nt,nt,nt,nt,i
Oc1c(/C=N/c2ncn[nH]2)ccc2ccccc12,i,i,i,47,i,i
Cc1ccc(C(=O)Nn2c(O)c(C=C3N=c4ccccc4=N3)sc2=S)cc1,i,i,i,i,i,i
CCOc1cc(NS(=O)(=O)c2ccc(OC)cc2)c(OCC)cc1NC(=O)c1ccco1,i,i,i,i,i,i
Cc1ccc(C)c(Cn2nnc3c(=O)[nH]c(C4CCCN(C(=O)CC(C)C)C4)nc32)c1 (centres undefined),i,i,i,i,i,nt
CCN(CC)S(=O)(=O)c1ccc2[nH]c(=O)cc(C(=O)Nc3cccc(C(C)=O)c3)c2c1,nt,nt,nt,nt,nt,68
Cc1cc(OCC(=O)NCc2ccccn2)cc(C)c1Br,nt,nt,nt,nt,nt,i
CCOc1ccc(-n2c(SCC(=O)Nc3nccs3)nc3c(c2=O)SCC3)cc1,nt,nt,nt,nt,nt,i
O=C(c1cc([N+](=O)[O-])ccc1Cl)N1c2ccccc2Sc2ccccc21,nt,nt,nt,nt,nt,i
Cc1cc(-c2c(C)[nH]n(-c3ccccc3)c2=O)n(-c2ccccc2)n1,i,i,i,i,i,100
CC(C)(C)c1ccc(C(=O)N2CCC(C(=O)NCc3ccncc3)CC2)cc1,100,i,94,i,i,i
NC(=O)C1(N2CCCCC2)CCN(CC(=O)Nc2cc(Cl)ccc2Cl)CC1,99.0,i,79.5,i,i,i
Cc1cc(C)c(S(=O)(=O)N2CCN(C(=O)N(C)C)CC2)c(C)c1,nt,nt,nt,nt,nt,i
SMILES,NFkB transloc inh,VCAM1 TNFa inh,HUVEC tox IL1B,NFkB transloc pot,HUVEC tox TNFa,E-sel TNF inh
O=C(NC(C(=O)c1ccccc1)N1CCOCC1)c1ccccc1 (centres undefined),nt,nt,nt,nt,nt,99.8
CCn1c(SCc2ccc(C)cc2)nnc1-c1cnccn1,i,i,i,63,i,i
COc1ccc(C(=O)C(CN2CCCC2)c2ccccc2)cc1 (centres undefined),i,84,i,i,i,nt
CNC(=O)COC(=O)[C@@H](Nc1ccc(S(=O)(=O)N2CCOCC2)cc1[N+](=O)[O-])C(C)C,nt,nt,nt,nt,nt,i
CCOc1ccc(-n2c(SCC(=O)Nc3ccc(OC)cc3)nc3c(c2=O)SCC3)cc1,i,60,i,i,82,i
Cc1ccccc1CS(=O)(=O)c1nnc([C@H](CC(C)C)NC(=O)OC(C)(C)C)o1,i,i,i,i,i,98.7
O=C(Cc1ccccc1)NCCC1=CCCCC1,nt,nt,nt,nt,nt,i
COc1ccc(-n2c(C)c3c(OC)cccc(=O)c3c2C)cc1,i,i,i,i,i,56
Cc1ccc(S(=O)(=O)NCCc2ccncc2)cc1,i,i,i,i,i,i
COc1ccc(CCNC(=O)C2CCN(C(=O)NC3CCCCC3)CC2)cc1,39,i,i,i,i,i
O=C(CSc1ncnc2nc[nH]c12)Nc1ccccc1C(F)(F)F,i,i,i,i,i,76
CC(=O)N1CCN(CC(=O)Nc2ccc([N+](=O)[O-])cc2Br)CC1,nt,nt,nt,nt,nt,i
